In PubChem BioAssay AID1159580 (chemical genetic matrix, 2015):
About 2,000 (36%) of roughly 5,500 compounds were called active. Roughly 18% stayed inconclusive and do not appear here. Some of the results follow. Values without a mark were called inactive. Rule as the data show it: active = normalized growth mostly below about 0.91 (no sharp cut-off); inconclusive = no clear call, values can overlap the other calls; inactive = mostly above about 0.92.

Assay: chemical genetic growth profiling, strain panel (AID 1159580);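 also: tested at 20 µM; growth read once vehicle control cultures reached saturation at 30 °C; 1 = growth at the plate median or of vehicle wells; lower values mean less growth of the strain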
Settings: S. cerevisiae deletion strains, growth OD

## O=C(CCCN1CCC(O)(c2cccc(C(F)(F)F)c2)CC1)c1ccc(F)cc1
Locus YAL013W, strain DEP1, hits give low values
  normalized growth: 0.832 (active)
Locus YAL040C, strain CLN3, hits give low values
  normalized growth: 1.01
Locus YCL061C, strain MRC1 (second series), hits give low values
  normalized growth: 0.974
Locus YDR363W, strain ESC2, hits give low values
  normalized growth: 0.851 (active)
Locus YER002W, strain NOP16, hits give low values
  normalized growth: 1.03
Locus YGR078C, strain PAC10, hits give low values
  normalized growth: 0.985
Locus YMR307W, strain GAS1, hits give low values
  normalized growth: 0.818 (active)
Locus YNL153C, strain GIM3, hits give low values
  normalized growth: 0.961
Locus YNL197C, strain WHI3, hits give low values
  normalized growth: 1.05
Locus YNL224C, strain SQS1, hits give low values
  normalized growth: 1.13 [resistant] (active)
Locus YNL322C, strain KRE1, hits give low values
  normalized growth: 0.882 (active)
Locus YOR083W, strain WHI5 (second series), hits give low values
  normalized growth: 1.04
